Compound activity (PubChem)
LGR2 inh: Drosophila LGR2 receptor signaling inhibition | inhibition, % at 9.99 µM | HEK293 LGR2, CRE-luciferase, bursicon-stimulated, 4 h | 380,000 compounds, 0.35% hits;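 active = drop in luminescence signal, shown as inhibition above about 50% in the replicate tests, limit read from the data, passing the limit was not always enough; inconclusive = probably only some replicates passing the limit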;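 note: agonist challenge used bursicon conditioned medium at about half maximal strength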
Shn3 3UTR inh: Schnurri-3 reporter inhibition in Clone20 osteoblasts; inhibition, % at 12.5 µM; 360,000 compounds, 0.52% hits; AID 588674; Clone20 osteoblast Shn3 3'UTR firefly luciferase, 24 h;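 active = mean inhibition of at least 75% with every replicate also reaching 75%; inconclusive = mean inhibition at least 75% but some replicate below; inactive = mean inhibition below 75%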;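 note: 0% = median of neutral control wells and 100% = pilot-screen positive control compound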
EWS-Fli inh: blocks EWS/Fli oncoprotein-driven transcription; AID 651661; A673 NR0B1-luciferase reporter, viability-normalised; inhibition, % at 12.6 µM; 350,000 compounds, 0.67% hits;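 active = mean inhibition of at least 50% after viability correction, with every replicate also passing that limit; inconclusive = mean reaches 50% but only one of two replicates passes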;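 note: firefly luciferase signal divided by Alamar Blue viability fluorescence both relative to DMSO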
LMP1 NFkB inh: reduces LMP1-driven NF-kappaB luciferase signal; LMP1-induced NF-kappaB luciferase reporter cells, luminescence; inhibition, % at 12.5 µM; 350,000 compounds, 0.69% hits; AID 504558; in the data active = inhibition above about 41%; inconclusive = no clear call, values can overlap the other calls;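 note: 0% = neutral control wells and 100% = reference inhibitor control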
TRPM1 prom inh: inhibitors of MITF-driven TRPM1 promoter in melanoma cells; SK-MEL-5 TRPM1 promoter luciferase, 24 h; inhibition, % at 12.5 µM; 330,000 compounds, 0.83% hits; AID 488899;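 active = mean inhibition across replicates of 60% or more, whatever share of single replicates reaches that level; inconclusive = some that reach 60%, reason not given; inactive = mean inhibition across replicates below 60%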
PAX8 inh HTS: inhibitors of PAX8 transcriptional activity in RMG-I cells | RMG-I TPO-luciferase reporter, SteadyGlo, 24 h | inhibition, % at 12.6 µM | 360,000 compounds, 1.2% hits | AID 652154;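 active = mean replicate inhibition at least 60% with every replicate also reaching 60%; inconclusive = only one of the two criteria is met; inactive = mean below 60% and not all replicates reaching 60%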;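 note: luciferase light reporting Pax8 driven TPO promoter activity; plate controls were median of neutral control wells for no effect and mitoxantrone controls for full effect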
Starred values were filed as active, the others as inactive; ? = inconclusive; . = not tested or not shown. An excerpt weighted towards active compounds, which were near 2.2% of everything screened.

SMILES	LGR2 inh	Shn3 3UTR inh	EWS-Fli inh	LMP1 NFkB inh	TRPM1 prom inh	PAX8 inh HTS
COc1ccc([N+](=O)[O-])c(S(=O)(=O)c2ccccc2)n1	103.9*	53.9	25.3	.	.	102.7*
CC1=NN(c2ccccc2)C(=O)/C1=C/C=C/c1ccc(N(C)C)cc1	.	-45.2	-27.4	4.9	2.8	-0.1
O=C1/C(=C/c2cccnc2)CCC/C1=C\c1cccnc1	90.1*	.	54.2*	.	.	-12.6
Cc1cccc(/C=C/C(=O)c2ccc([N+](=O)[O-])o2)c1	101.2*	21.8	62.8*	-89.2	.	27.9
CC(C)(C)OC(=O)CC(S(=O)(=O)c1ccccc1)S(=O)(=O)c1ccccc1	11.8	58.8	-4.7	-4.0	.	85.9*
COc1cccc(S(=O)(=O)N2CCCCN3[C@H](C2)[C@@H](c2ccc(C#CCC(C)C)cc2)[C@@H]3CO)c1	3.3	.	2.3	.	.	19.3
CCCNC(=O)C[C@H]1CC[C@@H]2[C@H](COc3ccc(NC(=O)COC)cc3C(=O)N2C)O1	8.3	.	-0.8	.	.	-12.6
Cc1cc(=O)[nH]c(N/N=C/c2ccc(C)o2)n1	-6.0	-0.9	0.2	48.4*	2.3	41.3
Cc1ccc(S(=O)(=O)Nc2ccc3c(c2)C(=O)N([C@@H](C)CO)C[C@@H](C)[C@@H](CN(C)Cc2ccc(C(=O)O)cc2)OCCCC[C@@H](C)O3)cc1	18.3	.	-26.0	.	.	-3.6
C[C@@H]1CCCCO[C@@H](CN(C)C(=O)Nc2ccc(C(F)(F)F)cc2)[C@H](C)CN([C@H](C)CO)C(=O)c2cc(NS(=O)(=O)c3ccc(Cl)cc3)ccc2O1	17.9	.	17.6	.	.	88.5*
COc1ccc(-c2cnc3c(c2)C(=O)N([C@H](C)CO)C[C@@H](C)[C@@H](CN(C)Cc2ccc(C(=O)O)cc2)O3)cc1	-18.7	.	-11.5	.	.	-0.7
O=C(NC1CCCCC1)C(c1ccc(F)cc1)N(Cc1ccco1)C(=O)CN1C(=O)c2ccccc2S1(=O)=O (stereo unspecified)	22.8	4.8	7.3	-8.7	-6.1	102.3*
CCCN(C)C[C@H]1OCCCC[C@H](C)Oc2ccc(NC(=O)C3CCCCC3)cc2C(=O)N([C@@H](C)CO)C[C@H]1C	9.8	.	2.1	.	.	-4.8
COc1ccccc1-c1ccccc1C1=CC(=O)CC(C)(C)C1=O	44.0	10.7	5.5	61.4*	.	11.0
C[C@@H]1CCCCO[C@H](CN(C)CC2CCCCC2)[C@H](C)CN([C@H](C)CO)C(=O)c2cc(NC(=O)Nc3cccc4ccccc34)ccc2O1	-5.5	.	86.7*	.	.	5.4
CC(OC(=O)c1ccc2ccccc2c1)C(=O)N(C)Cc1ccccc1 (stereo unspecified)	1.4	0.6	-9.1	-4.8	-10.1	1.0
C[C@H](CO)N1C[C@H](C)[C@H](CN(C)C(=O)Cc2ccccc2)Oc2cc(-c3cncnc3)ccc2S1(=O)=O	4.1	.	4.4	.	.	-21.3
CCCC(=O)Nc1ccc(C(=O)N/N=C/c2ccc([N+](=O)[O-])o2)cc1	.	26.5	17.2	-74.5	25.2	13.7
CC(=O)N[C@@H]1CC[C@H](CCNC(=O)C2CC2)O[C@H]1CO	-18.8	.	-1.2	.	.	6.6
COc1cc(-c2noc(C)c2-c2ccc3[nH]ccc3c2)cc(OC)c1OC	.	10.2	.	-2.9	32.2	.
O=C1C(Cl)=C(NC(=O)c2ccccc2)C(=O)C(Cl)=C1NC(=O)c1ccccc1	-0.3	16.1	30.4	-1.2	48.0	79.9*
COc1ccc(OCCC(=O)Nc2nccs2)cc1	4.4	-10.6	-2.6	0.4	-10.0	-26.1
CC(=O)NC(c1ccc(C)cc1)c1cc(Cl)c2cccnc2c1O (stereo unspecified)	20.0	87.4*	11.7	28.8	43.5	36.2
CCCNC(=O)Nc1ccc2c(c1)C(=O)N(C)C[C@@H](OC)[C@H](C)CN(CCC(F)(F)F)[C@@H](C)CO2	-6.0	.	5.0	.	.	.
CN1CCN(C(=O)C[C@@H]2CC[C@H]3[C@H](COc4ccc(NC(=O)C5CCCC5)cc4C(=O)N3C)O2)CC1	-3.8	.	-5.0	.	.	-25.8
SMILES	LGR2 inh	Shn3 3UTR inh	EWS-Fli inh	LMP1 NFkB inh	TRPM1 prom inh	PAX8 inh HTS
CCOc1ccc2nc(SCC#N)c(C#N)cc2c1	.	19.4	.	-31.8	0.3	.
CCCCOC(=O)NC1CCc2cc(OC)c(OC)c(OC)c2-c2ccc(SC)c(=O)cc21 (stereo unspecified)	-2.3	-1.4	55.0*	0.0	36.5	79.0*
C[C@@H]1CN([C@H](C)CO)C(=O)c2cc(NS(C)(=O)=O)ccc2O[C@@H]1CN(C)C(=O)Nc1ccc2c(c1)OCO2	-16.1	.	2.7	.	.	.
CCCCNc1c(-c2cccc(-c3ccc(OC)cc3)c2)nc2ccc(C)cn12	68.0*	80.6	9.5	6.9	-2.7	4.8
O=C(Nc1cccc(Cl)c1)Nc1csc([N+](=O)[O-])c1	26.2	29.6	19.0	21.4	-5.6	98.8*
Cc1ccc(S(=O)(=O)N[C@@H]2CCCN(Cc3ccc(OCCO)cc3)C2)cc1	.	.	-2.6	.	.	-3.0
CCOC(=O)c1c(-c2ccccc2)oc2cc(CN(C)C)c(O)c(CN(C)C)c12	17.3	94.3*	15.3	4.6	30.6	.
O=C(C[C@H]1C=C[C@@H](NC(=O)c2cccc(F)c2)[C@@H](CO)O1)NCc1ccc(Oc2ccccc2)cc1	-26.3	.	14.9	.	.	17.9
COc1cc(CSc2nnnn2-c2ccc(C)cc2)cc(OC)c1OC	.	90.4*	.	26.7	23.5	.
O=C(c1cc(-c2ccc(Cl)cc2Cl)on1)N1CCCCCC1	-34.5	-50.0	-4.5	-25.8	-46.1	-160.4
Cc1ccc(C)c(S(=O)(=O)N2CCN(C(=O)c3ccc(C)s3)CC2)c1	-4.8	4.2	3.8	44.5*	3.7	5.4
CCOC(=O)c1c(C)[nH]c(C(=O)OCC(=O)Nc2sccc2C(N)=O)c1C	70.7*	81.6	-30.5	15.6	38.4	30.3
Cc1ccc(NC(=O)c2cc(S(=O)(=O)NCC3CCCO3)ccc2F)cc1 (stereo unspecified)	-13.1	12.4	0.4	0.2	.	0.2
C=CCSc1nc2ccccc2n1C(=O)/C=C/c1cc(OC)c(OC)c(OC)c1	95.8*	96.8*	67.0*	80.8*	87.0*	.
O=C(CN1C(=O)c2ccccc2S1(=O)=O)c1ccccc1	.	51.9	.	61.3*	59.6	.
O=C(Cn1ncc(Cl)c(Cl)c1=O)N1CCOCC1	100.2*	9.5	48.4	6.0	97.5*	26.3
Cc1noc(C)c1S(=O)(=O)Nc1ccc2c(c1)C(=O)N([C@@H](C)CO)C[C@@H](C)[C@H](CN(C)S(=O)(=O)c1ccccc1)OCCCC[C@@H](C)O2	-10.3	.	-2.8	.	.	-6.8
